From the supplement of paper PMC10849652
The full data set covers some 8,800 targets. This sample favours those with a hit. About 0.5% of all pairs of compound and target were hits.

Assays:
Experiment in all cases: log2 fold change, soluble protein after heating vs DMSO (PISA); higher = thermal stabilisation; K562 lysate, 10 uM; active = over 0.2 and 3.5 SD of the protein, either way, in both replicates (recomputed)
erlotinib = compound: C#Cc1cccc(Nc2ncnc3cc(OCCOC)c(OCCOC)cc23)c1 [erlotinib]
Procedure, shortened: (§1)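 Thermal stability, expressed as log-two fold change relative to solvent controls, is given from duplicates. Crude K562 extract in PBS pH 7.4 with 1 mM MgCl2, at 1 mg/mL protein, was treated with 10 μM compound for 30 min and heated in aliquots for 3 min across 48°C-58°C. After pooling, adjustment to 0.5% NP-40 at 4°C and centrifugation at 21,000xg for 90 min, supernatant protein was measured by TMTpro 16plex LC-MS/MS with channel sums equalised.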

[1] = compound: C/C(=N\NC(=O)C1=CC(=CC=C1)S(=O)(=O)N2CCOCC2)/C3=C(C=CC(=C3)Cl)O
Procedure, shortened: as §1

[2] = compound: C1=CC(=CC=C1C2=NC3=C(N2)C=C(C=C3)C(=O)N)OC4=CC=C(C=C4)Cl
Procedure, shortened: as §1

[3] = compound: C1=CC2=C(C=CC(=C2)/C=C\3/C(=O)NC(=NCC4=CC=CS4)S3)N=C1
Procedure, shortened: as §1

[4] = compound: C1=CC2=NC=CN=C2C=C1/C=C/3\C(=O)NC(=O)S3
Procedure, shortened: as §1

[5] = compound: C1=CC=C(C=C1)C2=NC(=C(N2)C3=CC=NC=C3)C4=CC(=C(C=C4)Cl)O
Procedure, shortened: as §1

[6] = compound: C1=CC=C2C(=C1)C3=NNC4=CC=CC(=C43)C2=O
Procedure, shortened: as §1

[7] = compound: C1CCN(C1)C(=O)NC2=CC=CC(=C2)NC3=NC=C(C(=N3)NCCC4=CN=CN4)Br
Procedure, shortened: as §1

[8] = compound: C1CN(CCC1(CC2=CC=C(C=C2)Cl)N)C3=NC=NC4=C3C=CN4
Procedure, shortened: as §1

IRAK-1-4 Inhibitor I = compound: C1COCCN1CCN2C3=CC=CC=C3N=C2NC(=O)C4=CC(=CC=C4)[N+](=O)[O-] [IRAK-1-4 Inhibitor I]
Procedure, shortened: as §1

Measured: log2 fold change

RAB27A (UniProt P51159)
Chain of UniProt P51159 (P51159 whole entry, looked up): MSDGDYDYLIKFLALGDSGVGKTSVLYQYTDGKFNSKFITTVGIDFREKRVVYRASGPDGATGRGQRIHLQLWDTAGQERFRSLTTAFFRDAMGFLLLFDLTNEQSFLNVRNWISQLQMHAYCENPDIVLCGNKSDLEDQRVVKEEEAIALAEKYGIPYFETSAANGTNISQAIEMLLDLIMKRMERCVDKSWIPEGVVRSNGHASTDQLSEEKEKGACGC
inactive: erlotinib -0.045 | [1] 0.023 | [2] -0.014 | [3] 0.009 | [4] -0.009 | [5] -0.003 | [6] -0.025 | [7] -0.031 | [8] -0.015 | IRAK-1-4 Inhibitor I -0.049

RPS9 (UniProt P46781)
inactive: erlotinib -0.034 | [1] 0.022 | [2] -0.03 | [3] -0.054 | [4] -0.016 | [5] -0.011 | [6] 0.011 | [7] 0.025 | [8] -0.018 | IRAK-1-4 Inhibitor I -0.017

RASA3 (UniProt Q14644)
Chain of UniProt Q14644 (Q14644 whole entry, looked up): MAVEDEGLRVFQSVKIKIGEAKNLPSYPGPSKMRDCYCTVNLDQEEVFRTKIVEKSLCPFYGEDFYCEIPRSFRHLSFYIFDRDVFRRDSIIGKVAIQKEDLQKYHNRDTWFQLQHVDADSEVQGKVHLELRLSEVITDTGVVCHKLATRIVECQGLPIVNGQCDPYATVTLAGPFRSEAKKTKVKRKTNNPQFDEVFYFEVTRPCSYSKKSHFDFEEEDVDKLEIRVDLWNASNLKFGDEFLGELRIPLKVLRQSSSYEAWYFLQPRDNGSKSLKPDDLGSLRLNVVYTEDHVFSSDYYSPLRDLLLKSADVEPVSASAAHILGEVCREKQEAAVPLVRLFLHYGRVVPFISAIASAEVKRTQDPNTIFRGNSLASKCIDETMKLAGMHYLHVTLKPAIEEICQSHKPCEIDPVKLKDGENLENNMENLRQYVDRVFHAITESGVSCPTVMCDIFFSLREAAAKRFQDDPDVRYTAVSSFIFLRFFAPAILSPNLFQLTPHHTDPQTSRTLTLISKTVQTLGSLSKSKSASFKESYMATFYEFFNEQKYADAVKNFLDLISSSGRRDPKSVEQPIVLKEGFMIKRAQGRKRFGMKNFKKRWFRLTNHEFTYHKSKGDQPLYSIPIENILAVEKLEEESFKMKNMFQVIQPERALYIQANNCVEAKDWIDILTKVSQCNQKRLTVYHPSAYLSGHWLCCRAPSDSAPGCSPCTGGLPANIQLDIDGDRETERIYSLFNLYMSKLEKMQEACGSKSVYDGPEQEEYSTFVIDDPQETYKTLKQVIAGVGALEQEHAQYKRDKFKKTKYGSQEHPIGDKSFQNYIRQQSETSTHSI
inactive: erlotinib 0.02 | [1] -0.089 | [2] 0.045 | [3] -0.001 | [4] 0.046 | [5] 0.021 | [6] 0.004 | [7] -0.043 | [8] -0.005 | IRAK-1-4 Inhibitor I 0.02

RBMX (UniProt P38159)
inactive: erlotinib 0 | [1] 0.019 | [2] -0.056 | [3] 0.016 | [4] 0.013 | [5] 0.025 | [6] 0.018 | [7] 0.06 | [8] 0.029 | IRAK-1-4 Inhibitor I -0.012

RPS26P11 (UniProt Q5JNZ5)
inactive: erlotinib -0.028 | [1] -0.021 | [2] -0.015 | [3] -0.01 | [4] 0.039 | [5] 0.005 | [6] -0.046 | [7] -0.045 | [8] 0.008 | IRAK-1-4 Inhibitor I 0.001

RFC5 (UniProt P40937)
inactive: erlotinib 0.02 | [1] 0.024 | [2] -0.025 | [3] 0.036 | [4] -0.012 | [5] 0.029 | [6] -0.074 | [7] 0.004 | [8] 0.023 | IRAK-1-4 Inhibitor I 0.019

RPL36AL (UniProt Q969Q0)
inactive: erlotinib -0.036 | [1] -0.098 | [2] -0.012 | [3] 0.061 | [4] -0.029 | [5] 0.029 | [6] 0.048 | [7] 0.049 | [8] -0.05 | IRAK-1-4 Inhibitor I -0.109

RAF1 isoform 2 (UniProt P04049)
Chain of UniProt P04049 (P04049 whole entry, looked up): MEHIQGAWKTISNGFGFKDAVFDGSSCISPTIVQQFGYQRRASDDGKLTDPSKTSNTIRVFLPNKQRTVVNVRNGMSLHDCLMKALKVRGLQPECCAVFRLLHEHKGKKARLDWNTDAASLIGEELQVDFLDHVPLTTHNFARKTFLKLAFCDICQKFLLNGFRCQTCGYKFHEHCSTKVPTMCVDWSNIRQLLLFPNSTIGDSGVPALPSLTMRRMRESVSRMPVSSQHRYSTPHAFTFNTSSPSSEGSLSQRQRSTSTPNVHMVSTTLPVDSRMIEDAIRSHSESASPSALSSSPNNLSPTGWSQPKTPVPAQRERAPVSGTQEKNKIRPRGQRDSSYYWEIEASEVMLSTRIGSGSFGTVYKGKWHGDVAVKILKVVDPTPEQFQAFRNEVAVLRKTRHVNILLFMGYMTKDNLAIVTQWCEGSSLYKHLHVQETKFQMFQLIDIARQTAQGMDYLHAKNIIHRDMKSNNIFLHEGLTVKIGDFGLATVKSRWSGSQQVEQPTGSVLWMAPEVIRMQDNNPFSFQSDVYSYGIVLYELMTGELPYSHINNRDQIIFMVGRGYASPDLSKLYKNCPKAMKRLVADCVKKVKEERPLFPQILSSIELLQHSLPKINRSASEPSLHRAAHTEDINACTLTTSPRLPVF
inactive: erlotinib -0.011 | [1] -0.033 | [2] -0.016 | [3] -0.072 | [4] -0.113 | [5] -0.009 | [6] 0.007 | [7] 0.036 | [8] -0.044 | IRAK-1-4 Inhibitor I -0.058

RFWD3 (UniProt Q6PCD5)
inactive: erlotinib -0.12 | [1] 0.005 | [2] 0.048 | [3] -0.061 | [4] 0.062 | [5] 0.029 | [6] -0.039 | [7] -0.086 | [8] 0.053 | IRAK-1-4 Inhibitor I 0.054

RNF170 (UniProt Q96K19)
Chain of UniProt Q96K19 (Q96K19 whole entry, looked up): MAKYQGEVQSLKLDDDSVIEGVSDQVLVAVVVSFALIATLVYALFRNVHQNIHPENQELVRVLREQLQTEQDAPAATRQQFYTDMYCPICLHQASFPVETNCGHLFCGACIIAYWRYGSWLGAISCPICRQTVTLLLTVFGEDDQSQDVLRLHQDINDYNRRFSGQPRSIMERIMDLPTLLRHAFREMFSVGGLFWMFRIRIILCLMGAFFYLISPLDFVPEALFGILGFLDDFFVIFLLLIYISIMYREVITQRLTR
inactive: erlotinib 0.062 | [1] -0.018 | [2] -0.125 | [3] 0.136 | [4] 0.032 | [6] -0.577

RDH11 (UniProt Q8TC12)
Chain of UniProt Q8TC12 (Q8TC12 whole entry, looked up): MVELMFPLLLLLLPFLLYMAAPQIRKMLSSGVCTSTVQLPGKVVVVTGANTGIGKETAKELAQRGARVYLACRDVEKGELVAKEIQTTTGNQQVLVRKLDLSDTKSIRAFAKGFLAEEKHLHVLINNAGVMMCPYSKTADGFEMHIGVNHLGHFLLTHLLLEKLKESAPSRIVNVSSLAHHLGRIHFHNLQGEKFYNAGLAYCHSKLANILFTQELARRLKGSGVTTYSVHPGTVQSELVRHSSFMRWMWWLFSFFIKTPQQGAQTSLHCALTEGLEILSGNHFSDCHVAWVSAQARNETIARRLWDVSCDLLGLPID
inactive: erlotinib 0.018 | [1] 0.087 | [2] -0.02 | [3] 0.015 | [5] 0.006 | [6] -0.065 | [7] -0.037 | [8] 0.063 | IRAK-1-4 Inhibitor I 0.012

QSER1, A0A3B3IRW6
inactive: erlotinib -0.056 | [1] 0.025 | [2] 0.054 | [3] -0.057 | [5] -0.006 | [6] 0.059 | [7] 0.002 | [8] -0.046 | IRAK-1-4 Inhibitor I -0.014

RLIM (UniProt Q9NVW2)
inactive: [4] -0.021

RUFY2 isoform 1 (UniProt Q8WXA3)
Chain of UniProt Q8WXA3 (Q8WXA3 whole entry, looked up): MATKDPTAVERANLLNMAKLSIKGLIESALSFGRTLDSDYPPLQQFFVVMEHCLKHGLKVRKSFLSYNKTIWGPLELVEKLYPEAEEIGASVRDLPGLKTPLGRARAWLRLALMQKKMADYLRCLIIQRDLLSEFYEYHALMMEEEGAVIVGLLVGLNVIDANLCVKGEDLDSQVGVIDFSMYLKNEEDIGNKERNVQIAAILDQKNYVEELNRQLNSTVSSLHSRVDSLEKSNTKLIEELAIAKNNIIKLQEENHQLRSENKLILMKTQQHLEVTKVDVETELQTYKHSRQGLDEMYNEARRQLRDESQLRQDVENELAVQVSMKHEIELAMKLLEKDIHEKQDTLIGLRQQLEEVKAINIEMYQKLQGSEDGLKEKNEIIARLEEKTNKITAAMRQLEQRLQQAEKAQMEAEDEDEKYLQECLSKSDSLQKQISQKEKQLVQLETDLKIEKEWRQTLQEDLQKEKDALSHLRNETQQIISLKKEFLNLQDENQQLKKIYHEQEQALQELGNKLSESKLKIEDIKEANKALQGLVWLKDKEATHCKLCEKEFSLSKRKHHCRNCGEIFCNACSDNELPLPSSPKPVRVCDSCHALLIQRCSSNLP
inactive: [1] -0.117 | [3] 0.02 | [4] 0.016 | [5] -0.099 | [6] 0 | [7] -0.01 | [8] 0.041 | IRAK-1-4 Inhibitor I 0.05

RNF17 (UniProt Q9BXT8)
Chain of UniProt Q9BXT8 (Q9BXT8 whole entry, looked up): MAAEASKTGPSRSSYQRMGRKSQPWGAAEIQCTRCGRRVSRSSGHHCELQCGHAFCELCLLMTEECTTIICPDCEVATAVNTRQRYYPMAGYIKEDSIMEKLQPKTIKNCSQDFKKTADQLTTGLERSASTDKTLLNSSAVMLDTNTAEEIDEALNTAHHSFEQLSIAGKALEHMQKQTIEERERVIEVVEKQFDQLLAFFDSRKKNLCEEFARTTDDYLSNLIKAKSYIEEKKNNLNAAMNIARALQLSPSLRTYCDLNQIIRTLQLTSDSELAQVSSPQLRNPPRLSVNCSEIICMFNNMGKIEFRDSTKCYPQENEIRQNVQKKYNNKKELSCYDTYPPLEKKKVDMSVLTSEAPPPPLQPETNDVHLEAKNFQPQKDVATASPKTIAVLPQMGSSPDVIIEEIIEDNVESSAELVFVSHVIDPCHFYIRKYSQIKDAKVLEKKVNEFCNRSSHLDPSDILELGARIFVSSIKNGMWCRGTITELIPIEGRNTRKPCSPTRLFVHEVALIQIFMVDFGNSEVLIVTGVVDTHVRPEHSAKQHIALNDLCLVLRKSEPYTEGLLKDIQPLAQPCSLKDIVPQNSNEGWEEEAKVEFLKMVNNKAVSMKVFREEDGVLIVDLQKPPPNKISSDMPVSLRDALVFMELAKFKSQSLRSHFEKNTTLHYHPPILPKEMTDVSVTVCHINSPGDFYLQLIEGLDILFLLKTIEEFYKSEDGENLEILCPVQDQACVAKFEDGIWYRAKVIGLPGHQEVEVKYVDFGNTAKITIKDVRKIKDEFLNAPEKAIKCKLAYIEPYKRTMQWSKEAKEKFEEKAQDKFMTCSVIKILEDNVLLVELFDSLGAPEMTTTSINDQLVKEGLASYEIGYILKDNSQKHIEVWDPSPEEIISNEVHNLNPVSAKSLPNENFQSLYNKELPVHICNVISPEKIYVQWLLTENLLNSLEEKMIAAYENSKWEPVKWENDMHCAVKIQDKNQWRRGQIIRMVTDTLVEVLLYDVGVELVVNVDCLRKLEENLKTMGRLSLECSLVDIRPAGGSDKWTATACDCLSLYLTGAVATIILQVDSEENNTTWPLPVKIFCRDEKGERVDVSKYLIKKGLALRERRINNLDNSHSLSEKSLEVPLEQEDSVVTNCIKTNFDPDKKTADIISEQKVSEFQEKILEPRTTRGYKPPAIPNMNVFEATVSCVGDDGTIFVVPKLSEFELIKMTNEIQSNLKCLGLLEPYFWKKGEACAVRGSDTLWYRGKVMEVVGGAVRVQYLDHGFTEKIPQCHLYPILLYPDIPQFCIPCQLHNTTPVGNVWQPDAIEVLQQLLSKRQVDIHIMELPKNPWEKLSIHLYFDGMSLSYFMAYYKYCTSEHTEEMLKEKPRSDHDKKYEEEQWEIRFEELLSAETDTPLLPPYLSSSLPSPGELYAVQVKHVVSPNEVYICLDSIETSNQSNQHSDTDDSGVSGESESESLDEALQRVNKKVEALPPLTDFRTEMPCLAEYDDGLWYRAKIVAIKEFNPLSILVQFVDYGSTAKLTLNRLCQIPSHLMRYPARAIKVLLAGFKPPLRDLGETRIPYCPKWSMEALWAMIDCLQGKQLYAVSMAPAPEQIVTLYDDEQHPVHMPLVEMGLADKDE
inactive: erlotinib -0.055 | [2] 0.008 | [4] 0.553 | [5] 0.013 | [7] -0.025 | [8] 0.033 | IRAK-1-4 Inhibitor I 0.055

SAP30 (UniProt O75446)
Chain of UniProt O75446 (O75446 whole entry, looked up): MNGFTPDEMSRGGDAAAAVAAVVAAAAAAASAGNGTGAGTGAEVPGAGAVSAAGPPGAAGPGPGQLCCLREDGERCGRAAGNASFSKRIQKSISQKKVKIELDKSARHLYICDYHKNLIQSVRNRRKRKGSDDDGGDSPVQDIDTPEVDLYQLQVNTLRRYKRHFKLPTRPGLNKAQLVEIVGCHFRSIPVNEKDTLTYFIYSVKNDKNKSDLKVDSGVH
inactive: [1] 0.06 | [3] 0.025 | [4] -0.037 | [6] 0.013 | [7] 0.011 | [8] 0.067

RNF24 isoform 2 (UniProt Q9Y225)
inactive: erlotinib -0.146 | [2] -0.053 | [4] 0.083

RALGAPB isoform 3 (UniProt Q86X10)
inactive: [4] -0.146 | [7] -0.119 | [8] 0

RMI2 (UniProt Q96E14)
Chain of UniProt Q96E14 (Q96E14 whole entry, looked up): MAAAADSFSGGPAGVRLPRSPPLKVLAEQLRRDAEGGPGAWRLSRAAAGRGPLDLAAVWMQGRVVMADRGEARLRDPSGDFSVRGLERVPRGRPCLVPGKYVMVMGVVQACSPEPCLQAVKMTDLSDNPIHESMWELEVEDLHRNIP
inactive: erlotinib 0.051 | [1] -0.246 | [2] -0.121 | [3] 0.206 | [5] 0.002 | [6] -0.121 | [7] -0.044 | [8] 0.117 | IRAK-1-4 Inhibitor I 0.054
